# Screens from PubChem BioAssay.
# Compounds with a hit are over-represented: about 22% of the library has one in this group of screens.
# CHX counter: Cycloheximide Counterscreen for Small Molecule Inhibitors of Shiga Toxin. AID 2314, 2010. cell reporter, cycloheximide protein synthesis inhibition counterscreen. max response, %. 300,000 compounds, 12% hits; in the data active = max response mostly above about 13%, no sharp cut-off; inactive = mostly below about 14%; also: read at 38.3 µM for the half of the compounds with a filed dose
# Pf growth 96h: Primary qHTS for delayed death inhibitors of the malarial parasite plastid, 96 hour incubation. P. falciparum luciferase reporter growth, 96 h. Potency, µM (doses to about 28.7 µM), actives largely listed as inhibitors. 320,000 compounds, 6.9% hits. AID 504834, 2011
#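 Delayed-death screen, second-generation endpoint: infected erythrocytes, 2% hematocrit, 0.05% parasitemia final; 96 hours at 37 C, 5% CO2; luciferase detection reagent; luminescence decrease equals reduced growth.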
# Pf growth 48h: Primary qHTS for delayed death inhibitors of the malarial parasite plastid, 48 hour incubation; P. falciparum luciferase growth in erythrocytes, 48 h; Potency, µM (series often up to 28.7 µM), most hits filed as inhibitors; 310,000 compounds, 5.9% hits; AID 504832, 2011
#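 Here the parasites carry a stable luciferase gene and grow inside erythrocytes in Albumax-based RPMI medium with compound for one erythrocytic cycle. Activity is scored as loss of luminescent signal.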
# Shiga toxin inh: A qHTS for Small Molecule Inhibitors of Shiga Toxin | 290,000 compounds, 9.2% hits | Vero cells, Shiga toxin protein synthesis inhibition reporter | inhibition, % at 38.7 µM | AID 2315, 2010; in the data active = inhibition mostly above about 28%, no sharp cut-off; inactive = mostly below about 43%
# LmPK inhibitor: qHTS Assay for Inhibitors of Leishmania Mexicana Pyruvate Kinase (LmPK) | Q27686 | purified LmPK, Kinase-Glo ATP luminescence, 1 h | 290,000 compounds, 0.37% hits | Potency, µM (series often up to 57.5 µM), usual class: inhibitors
# Target sequence (Q27686 whole entry, looked up): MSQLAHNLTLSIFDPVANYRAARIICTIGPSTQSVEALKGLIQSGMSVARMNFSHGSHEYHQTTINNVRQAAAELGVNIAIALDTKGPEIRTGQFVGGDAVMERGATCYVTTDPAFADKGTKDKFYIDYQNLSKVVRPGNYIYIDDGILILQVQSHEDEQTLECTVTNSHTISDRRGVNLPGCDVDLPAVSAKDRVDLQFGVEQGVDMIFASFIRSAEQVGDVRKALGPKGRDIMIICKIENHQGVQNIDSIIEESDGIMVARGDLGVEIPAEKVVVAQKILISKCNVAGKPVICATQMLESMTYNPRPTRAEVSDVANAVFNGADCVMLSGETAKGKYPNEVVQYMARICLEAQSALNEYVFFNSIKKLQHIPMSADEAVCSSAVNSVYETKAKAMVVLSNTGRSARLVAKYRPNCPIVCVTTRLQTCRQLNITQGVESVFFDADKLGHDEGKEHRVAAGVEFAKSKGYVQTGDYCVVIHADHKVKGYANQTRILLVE
#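 qHTS format; LmPK 0.1 nM; substrates PEP 0.5 mM and ADP 0.1 mM. One-hour room-temperature incubation, then coupled luciferase luminescence; 0.5 nM enzyme wells mark activation.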
# A number is an active result; i = inactive; ? = inconclusive; nt = no result given; [ ] = another dose, or the depositor's remark. Unless noted, calls follow the shape of the dose curve; as a rule, active = well fitted inhibition curve with a large enough effect; inconclusive = small, poorly fitted or top-dose-only effect, or another doubt; inactive = no such curve, though single readings can be large or run the other way.
SMILES,CHX counter,Pf growth 96h,Pf growth 48h,Shiga toxin inh,LmPK inhibitor
O=C(NC1CCCN(Cc2ccc(Cl)cc2)C1)c1ccoc1 (stereo not given),i,?,i,i,i
CC(=O)C1=C(C)NC(SCc2ccc(C#N)cc2)=C(C#N)C1c1ccco1 (stereo not given),i,i,i,i,i
CCCCc1ccc(NC(=O)CSc2nc(=O)n(CCN(C)C)c3c2CCC3)cc1,nt,?,11.7µM,nt,nt
Fc1ccc(-n2nnc(-c3ccnc4ccccc34)n2)cc1,40,i,i,44,i
COc1ccc(N=CC2=C(O)c3ccccc3C2=O)cc1,24,nt,i,107,3.2µM
CC1CCN(C(=O)CSc2nnc3c(n2)[nH]c2ccccc23)CC1,i,i,?,i,i
CCOC(=O)c1c(CN2CCOCC2)n(-c2ccccc2)c2cc(Br)c(OC)cc12,i,nt,?,i,i
Nc1nc(-c2cccc(F)c2)cs1,i,i,i,i,i
CCOC(=O)/C=C/C(=O)Nc1nccs1,15,i,?,i,i
CCOc1ccccc1-n1c(SCC(=O)N2CCCc3ccccc32)nnc1-c1cccnc1,i,?,?,i,i
CCN(CC)CCCNc1nc(-n2nc(C)cc2C)nc2sc3c(c12)CC(C)(C)OC3,13.1,?,?,i,i
C/C(=C\C(=O)c1ccc(Cl)cc1)Nc1ccc(N2CCOCC2)cc1,i,i,nt,i,i
CCCN(CC(=O)Nc1ccccc1OC)C(=O)c1ccc(COc2ccccc2)o1,nt,?,14.7µM,nt,nt
O=C(COc1ccc2cc(Br)ccc2c1)N1CCCC1,i,?,i,i,i
CC(C)CNC(=O)COCc1cc(-c2ccc3c(c2)OCO3)on1,38,i,i,100,i
CCC(CC)C(=O)Nc1nnc(CCc2ccccc2)s1,i,i,i,i,i
O=C(Cn1nnc(-c2ccccc2Cl)n1)N1CCCCC1,27,?,i,110,i
CC1CCN(C(=O)C2CCCN2S(=O)(=O)c2ccc(Cl)cc2)CC1 (stereo not given),i,?,i,i,i
O=C1CC[C@@H](CN(Cc2ccccc2)Cc2cn[nH]c2-c2cc3ccccc3o2)N1,i,14.7µM,?,i,i
COc1cccc(C(=O)NC(=S)Nc2nnn(C)n2)c1,i,i,i,i,i
CC1CCCN(Cc2cccc(Oc3ccccc3)c2)C1 (stereo not given),i,i,?,i,i
COc1ccc(C2=NOC(C(=O)NCc3ccco3)C2)cc1 (stereo not given),27,nt,i,i,i
COc1cccc(CNC(=O)c2cc3c(cc2Cl)N2CCCCCC2=NS3(=O)=O)c1,nt,i,?,nt,nt
CCN1C(=O)[C@H]2[C@@H](c3ccc(SC4CCCCC4)c(OC)c3)N3CCCC[C@@]3(C(=O)OC)[C@H]2C1=O,nt,11.7µM,3.7µM,nt,nt
O=C(Nc1ccccc1F)c1ccc([N+](=O)[O-])s1,38,4.1µM,10µM,i,i
SMILES,CHX counter,Pf growth 96h,Pf growth 48h,Shiga toxin inh,LmPK inhibitor
CCC(C)C(=O)N1CCc2cc(-c3csc(N)n3)ccc21 (stereo not given),51.5,i,i,65.2,i
Cc1ccc(NC(=S)N2CCCCC2CO)cc1C (stereo not given),15,i,i,i,i
CC(C)=C(NC(=O)c1ccccc1)C(=O)NC(Cc1ccccc1)C(=O)O (stereo not given),i,i,i,i,i
Cc1csc(=O)n1CC(=O)OCC(=O)NCc1ccc(F)cc1,nt,i,i,nt,nt
CCn1cc(-c2cc(C(=O)O)c3ccccc3n2)cn1,i,i,i,i,i
O=C(N/N=C/c1ccc(O)c(O)c1)c1ccc(CSc2cccc3cccnc23)cc1,i,nt,i,i,i
O=C(NCc1ccc2c(c1)OCO2)C(C(=O)c1ccccc1)n1cc(Cl)ccc1=O (stereo not given),i,i,i,i,i
O=C(CCc1ccccc1)N1CCN(c2ccc([N+](=O)[O-])cc2)CC1,i,i,i,i,i
CN1CCN(C(=O)c2cc(COc3ccccc3)on2)[C@@H](c2ccccc2)C1,55,i,?,117,i
CC(=O)N1CCC(N(CCN2CCOCC2)C(=S)Nc2ccccc2C)CC1,i,?,i,i,i
COc1cccc(-c2nnc(SCC(=O)N3CCOCC3)o2)c1,22.1,11.7µM,i,i,i
CC(C)NC(=S)NCc1cccs1,i,i,i,i,i
O=C(c1cc2cc(Cl)ccc2o1)N1CCCC1,49,?,?,89,i
CCCC(=O)N1CCN(c2ccc(NC(=O)c3ccc(Br)o3)cc2)CC1,i,nt,i,i,i
CCOc1ccc(-n2c(SCC(N)=O)nc3sc4c(c3c2=O)CCN(C)C4)cc1,i,0.657µM,1.47µM,i,i
O=C1C=CC(=O)N1,nt,i,i,nt,nt
CCOC(=O)c1c(C)[nH]c(N=Nc2cc(C(=O)O)cc(C(=O)O)c2)c1C,i,?,i,i,i
COc1cccc(CN2CCNC(=O)C2CC(=O)NCCn2cccn2)c1OC (stereo not given),i,?,i,i,i
CS(=O)(=O)c1cccc(NC(=O)c2ccc(Cl)c(Cl)c2)c1,i,?,i,54.4,i
CCN1CCN(S(=O)(=O)c2ccc(OC)c(NC(=O)c3ccccc3)c2)CC1,i,i,i,i,i
Cc1nc2c(cc(Oc3ccc(S(=O)(=O)N4CCOCC4)cn3)c3ccsc32)s1,72,?,?,113,i
O=C(Nc1ccc(SC(F)F)cc1)C1=COCCO1,34.0,1.65µM,i,70.4,i
CCCCN=Cc1c(C)[nH]n(-c2ccccc2)c1=S,25,i,i,i,?
CN(CC(=O)Nc1ccc(Cl)c(Cl)c1)C(=O)C12CC3CC(CC(C3)C1)C2,i,7.4µM,?,i,i
CCOc1ccccc1N1CCN(CC(O)COc2ccc3c(C)cc(=O)oc3c2)CC1 (stereo not given),i,i,8.3µM,i,i
SMILES,CHX counter,Pf growth 96h,Pf growth 48h,Shiga toxin inh,LmPK inhibitor
CSc1ccccc1NC(=O)c1ccccc1,i,i,?,i,i
CCCNC(=O)c1nn2c(C(F)(F)F)cc(-c3ccccc3)nc2c1Br,i,9.3µM,?,i,i
CCCOc1ccc(CNC(=O)C2CCN(c3nnc(N4CCCC4=O)s3)CC2)cc1,i,i,i,i,i
CN(C)/C=C1\SC(=S)N(c2ccc(Br)cc2)C1=O,33.5,i,2.33µM,46.2,i
CCc1c(C)[nH]c2ccccc2c1=O,i,i,1.7µM,i,i
O=C(O)C1=C[C@H](C2CC2)C[C@H](OCCCCO)O1,i,i,i,i,i
O=C(NCCC1CCCCN1S(=O)(=O)c1ccc(F)cc1)C(=O)NCC1CCCO1 (stereo not given),nt,i,i,nt,nt
